Bioassay records from PubChem.
Compounds with a hit are over-represented: about 2.4% of the library has one in this group of screens.
SENP7 inh: inhibitors of human SENP7 protease. Q9BQF6. recombinant SENP7, Z-RLRGG-aminoluciferin luminescence, 40 min. inhibition, % at 5 µM. actives 1.5% (n = 330,000). AID 434973;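 active = inhibition above about 50% at the single test dose, limit read from the data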;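 also: plate controls were DMSO with enzyme for no effect and no enzyme buffer wells for full effect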
SENP8 block-1: inhibitors of human SENP8 protease | Q96LD8 | purified SENP8, Z-RLRGG-aminoluciferin cleavage, luminescence | inhibition, % at 10 µM | actives 1.2% (n = 330,000) | AID 2540; in the data active = inhibition above about 50%
Target sequence (Q96LD8 whole entry, looked up): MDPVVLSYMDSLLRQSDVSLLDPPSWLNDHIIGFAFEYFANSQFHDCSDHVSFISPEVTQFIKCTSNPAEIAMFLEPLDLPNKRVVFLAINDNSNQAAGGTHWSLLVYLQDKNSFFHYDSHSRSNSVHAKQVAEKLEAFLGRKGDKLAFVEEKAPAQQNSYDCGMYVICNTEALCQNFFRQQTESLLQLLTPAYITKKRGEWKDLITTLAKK
SENP8 block-2: inhibitors of human SENP8 protease; actives 0.64% (n = 360,000); inhibition, % at 20 µM; recombinant SENP8, Nedd8 substrate fluorescence; in the data active = inhibition mostly above about 40%, no sharp cut-off; inactive = mostly below about 27%
Platelet DG rel: modulates dense granule release in human platelets; human platelet-rich plasma, SFLLRN dense granule ATP release, luminescence; inhibition, %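 (compounds screened at 7.5 µM in platelet-rich plasma)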; actives 0.22% (n = 300,000); AID 1663;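 active = mean replicate score, as percent of positive control, at or above 50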
SENP6 block: SENP6 protease inhibition. Q9GZR1. Recombinant SENP6 catalytic domain, aminoluciferin luminescence. inhibition, % at 10 µM. actives 1.8% (n = 330,000). AID 2599;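 active = inhibition above about 50% at the single tested dose, limit read from the data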;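 also: plate controls were DMSO wells with enzyme for no effect and DMSO wells lacking enzyme for full effect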
SENP8 confirm: confirmation of human SENP8 protease inhibitors; shares compounds with SENP7 inh; Recombinant SENP8, Z-RLRGG-aminoluciferin luminescence, 60 min; inhibition, % at 12.5 µM; actives 40% (n = 6,200); AID 488912;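 active = mean inhibition across replicates above about 50%, limit read from the data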
SENP6 conf: human SENP6 inhibition, confirmed; shares compounds with SENP7 inh; recombinant SENP6, Z-RLRGG-aminoluciferin luminescence; inhibition, % at 12.5 µM; actives 58% (n = 6,200); AID 488915
SENP7 conf: confirmation of human SENP7 protease inhibitors | inhibition, % at 12.5 µM | recombinant SENP7, Z-RLRGG-aminoluciferin luminescence, 40 min | shares compounds with SENP7 inh | AID 488917 | actives 69% (n = 6,200)
Casp3 SENP sel: inhibits human caspase-3 in SENP selectivity test | shares compounds with SENP7 inh | purified caspase-3, Z-DEVD-aminoluciferin luminescence, 60 min | inhibition, % at 12.5 µM | actives 60% (n = 6,200) | AID 488918;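 active = mean inhibition above about 50%, limit read from the data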;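 also: plate controls were enzyme with DMSO for no effect and wells without caspase-3 for full effect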
Target sequence (P42574 28-227 limits assumed): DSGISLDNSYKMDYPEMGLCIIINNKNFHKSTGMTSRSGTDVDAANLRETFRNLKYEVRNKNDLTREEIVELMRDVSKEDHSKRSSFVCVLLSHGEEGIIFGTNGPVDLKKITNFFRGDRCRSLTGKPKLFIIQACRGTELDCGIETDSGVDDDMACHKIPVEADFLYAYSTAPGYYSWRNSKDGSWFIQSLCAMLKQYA
Luc interf: luminescence interference (SENP counter-screen). shares compounds with SENP7 inh. Pre-incubated SENP8/Z-RLRGG-aminoluciferin, luciferase luminescence interference. inhibition, % at 12.5 µM. actives 39% (n = 6,200);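 active = mean inhibition above about 50% when retested at one dose, limit read from the data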;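 also: plate controls were DMSO wells with completed reaction for no effect and substrate without enzyme for full effect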
Active calls of the source: *; ? = inconclusive; · = no result shown.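 The calls were made as follows, unless noted: active = mean inhibition above about 50% in the one-dose retest (limit read from the data); inactive = the rest.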

SMILES	SENP7 inh	SENP8 block-1	SENP8 block-2	Platelet DG rel	SENP6 block	SENP8 confirm	SENP6 conf	SENP7 conf	Casp3 SENP sel	Luc interf
COc1ccc(-c2ccc(CN3C(C(C)C)C(=O)N(Cc4cn(Cc5ccco5)nn4)CCS3(=O)=O)cc2)cn1 (configuration not stated)	·	·	0.3	·	·	·	·	·	·	·
Cc1cccc(/C=N/NC(=O)c2ccc3c(c2)OCCO3)c1O	96.5*	94.3*	10.8	38.3	93.7*	95.5*	98.3*	102.6*	94.3*	65.9*
CC(C)OC(=O)CSc1ncnc2c1cnn2-c1ccccc1	51.7*	18.9	-25.4	3.2	33.2	14.8	17.8	25.7	28.4	7.4
COc1ccccc1NC1=C(N2CCCCC2)C(=O)c2ccccc2C1=O	46.9	72.8*	88.2*	-1.5	73.7*	43.2	91.3*	71.5*	97.0*	-3.6
CC(=O)Nc1cccc(-c2ccnc3c2CC(C)(C(=O)NCC2CC2)O3)c1 (configuration not stated)	·	·	-5.1	·	·	·	·	·	·	·
COC(=O)C(C)Oc1ccc(-c2nccc(-c3ccccn3)n2)cc1 (configuration not stated)	-1.7	-10.3	6.4	-2.1	-4.0	·	·	·	·	·
Cc1nc(C2COc3ccccc3O2)sc1C(=O)O (configuration not stated)	79.8*	83.5*	3.1	-3.3	88.0*	89.9*	90.6*	99.4*	96.7*	88.1*
CCOC(=O)c1oc2cccc(O)c2c1C	63.0*	50.4*	-47.5	5.3	-13.1	2.0	59.3*	82.5*	59.2*	64.9*
COc1ccc(C2=NN(CN3C(=O)C(=O)c4ccccc43)C(c3ccc(Br)cc3)C2)cc1 (configuration not stated)	80.6*	-5.4	5.2	3.9	-10.5	-11.6	-8.1	2.5	3.6	-0.3
O=C(CSc1nnc(-c2ccccc2F)o1)NC1CC1	-5.3	-10.4	29.8	·	-6.3	·	·	·	·	·
Cn1c(=O)[nH]c2ccc([N+](=O)[O-])nc21	0.3	0.4	20.1	-4.8	-7.4	·	·	·	·	·
CC(=O)Nc1ccc2c(c1)OCO2	-4.4	-0.6	0.1	-8.6	-6.4	·	·	·	·	·
CC(=O)Nc1ccc(-c2csc(-c3cccnc3)n2)cc1	51.4*	26.8	-264.2	3.9	40.8	24.2	48.3	83.9*	62.0*	11.9
O=C1c2ccccc2-c2c1cccc2C(=O)N(CCO)CCO	4.0	-1.5	10.1	4.7	-0.5	·	·	·	·	·
Cc1ccccc1NC(=O)c1onc2c1CCCC2	54.6*	65.7*	7.6	8.7	82.9*	21.6	62.8*	90.2*	84.7*	72.4*
COc1ccc(/C=N/Nc2ncnc(Cl)c2N)cc1OC	-2.9	-8.2	-235.4	21.0	-31.1	·	·	·	·	·
Cn1c(/C(C#N)=C/c2ccncc2)nc2ccccc21	4.1	1.9	-28.7	8.3	-10.5	·	·	·	·	·
Fc1cccc(/C=N/Nc2nccnc2Cl)c1	98.9*	92.9*	-220.4	?	97.1*	95.7*	96.4*	102.4*	98.4*	96.4*
C/C(=N/OC(=O)c1ccccc1Br)c1ccc(C)cc1	29.8	44.1	5.9	6.1	60.8*	28.3	31.2	72.1*	23.1	11.3
CC1OC(Nc2cccc3ccccc23)C(O)C(O)C1O (configuration not stated)	4.8	89.2*	-277.4	-2.1	95.1*	18.3	51.9*	16.4	6.7	4.5
CC(C)C(NC(=O)c1ccc(Cl)c([N+](=O)[O-])c1)C(=O)NCc1ccccn1 (configuration not stated)	6.8	-2.4	-5.0	·	12.2	·	·	·	·	·
CCOC(=O)c1cnc(SCCc2ccccc2)nc1N	27.6	13.2	-2.0	0.0	58.5*	-0.3	25.4	11.3	22.2	31.8
Cn1cccc1C(=O)N/N=C/c1c(Cl)cccc1Cl	83.4*	76.4*	4.2	8.9	78.9*	82.7*	82.2*	71.8*	90.8*	25.9
c1ccc2nc(-c3nc4ccccc4[nH]3)ccc2c1	99.7*	96.6*	-468.9	82.8*	96.9*	94.8*	97.5*	103.4*	98.2*	48.9
Fc1ccc(-n2cc(CNCCc3cccnc3)c(-c3ccccc3Cl)n2)cc1	4.1	6.5	-41.7	-4.0	19.7	·	·	·	·	·
